Measured values published in PubChem BioAssay (Tox21).
A number with no mark means an inactive call. Results filed as inconclusive are left out. Where a call stands in place of a potency, no number is given. The source made the active and inactive calls. Unless noted, calls come from the whole dose curve; as a rule, active = well fitted curve in the direction sought with a large enough effect in the repeat runs; inconclusive = weak or mixed curves; inactive = no such curve, though single readings can be large; an effect the other way counts as inactive or inconclusive.

Key:
[1] = qHTS assay to identify small molecule antagonists of the glucocorticoid receptor (GR) signaling pathway - cell viability counter screen (AID 720693); note: nearly all actives have a fitted effect of over 55% in size
[2] = qHTS assay for identifying genotoxic compounds that show differential cytotoxicity against isogenic chicken DT40 cell lines with known DNA damage response pathways - wild type cell line (AID 743012); note: nearly all actives have a fitted effect of over 60% in size; note: potency is the fitted concentration of half-maximal effect
Outline: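 Viability of DNA repair-proficient chicken DT40 cells was assessed by CellTiter-Glo luminescence following 40 h compound exposure at 37 C/5% CO2.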

[3] = qHTS assay for identifying genotoxic compounds that show differential cytotoxicity against isogenic chicken DT40 cell lines with known DNA damage response pathways - Rev3 mutant cell line (AID 743014); note: nearly all actives have a fitted effect of over 55% in size; note: potency is the fitted concentration of half-maximal effect
[4] = qHTS assay for identifying genotoxic compounds that show differential cytotoxicity against isogenic chicken DT40 cell lines with known DNA damage response pathways - Rad54/Ku70 mutant cell line (AID 743015); note: nearly all actives have a fitted effect of over 60% in size; note: potency is the fitted concentration of half-maximal effect
[5] = qHTS assay to identify small molecule antagonists of the androgen receptor (AR) signaling pathway - cell viability counter screen (AID 743033; note: nearly all actives have a fitted effect of over 45% in size)
[6] = qHTS assay to identify small molecule antagonists of the androgen receptor (AR) signaling pathway using the MDA cell line - cell viability counter screen (AID 743041; note: nearly all actives have a fitted effect of over 45% in size)
Outline: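 In this qHTS counter assay, fluorescence intensity after CellTiter-Fluor addition indicated viability of MDA-kb2 AR-luc cells given compounds and R1881 for 16 h at 37C.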

[7] = target: Androgen receptor (Homo sapiens) (UniProt P10275); test: qHTS assay to identify small molecule antagonists of the androgen receptor (AR) signaling pathway (AID 743035; active = well fitted inhibition curve with a large enough effect in the signal ratio in the repeat runs, not every such curve was filed as active; the % refers to the signal ratio)
Outline: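 Reporter HEK293 cells were exposed to compounds and R1881 overnight (16 h, 37C); beta-lactamase activity was then quantified by FRET fluorescence.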

[8] = target: Androgen receptor (Homo sapiens) (UniProt P10275); test: qHTS assay to identify small molecule agonists of the androgen receptor (AR) signaling pathway (AID 743036; active = well fitted activation curve with a large enough effect in the signal ratio in the repeat runs, with a control signal flat, not every such curve was filed as active; the % refers to the signal ratio)
Outline: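 Reporter line: GeneBLAzer AR-UAS-bla-GripTite (HEK293). Steps: plate cells, 4 h rest, add compounds, 16 h at 37C, add LiveBLAzer B/G substrate, 2 h at RT, read fluorescence.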

[9] = target: Androgen receptor (Homo sapiens) (UniProt P10275); test: qHTS assay to identify small molecule agonists of the androgen receptor (AR) signaling pathway using the MDA cell line (AID 743040; note: nearly all actives have a fitted effect of over 20% in size)
Outline: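 Cell-based luciferase reporter: MDA-kb2, MMTV promoter (AR + GR response elements). 16 h compound exposure at 37C; ONE-Glo, 30 min RT, luminescence.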

[10] = target: Androgen receptor (Homo sapiens) (UniProt P10275); test: qHTS assay to identify small molecule antagonists of the androgen receptor (AR) signaling pathway using the MDA cell line (AID 743042; note: nearly all actives have a fitted effect of over 55% in size)
Outline: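 MDA-kb2 cells (human breast carcinoma, stably carrying an MMTV-luciferase reporter responsive to AR and GR) were plated at 3,000 cells/well and preincubated 5 hr at 37C, then given compound plus R1881 agonist for 16 h. ONE-Glo luminescence was read.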

Sequence of Androgen receptor (Homo sapiens) (P10275 whole entry, looked up): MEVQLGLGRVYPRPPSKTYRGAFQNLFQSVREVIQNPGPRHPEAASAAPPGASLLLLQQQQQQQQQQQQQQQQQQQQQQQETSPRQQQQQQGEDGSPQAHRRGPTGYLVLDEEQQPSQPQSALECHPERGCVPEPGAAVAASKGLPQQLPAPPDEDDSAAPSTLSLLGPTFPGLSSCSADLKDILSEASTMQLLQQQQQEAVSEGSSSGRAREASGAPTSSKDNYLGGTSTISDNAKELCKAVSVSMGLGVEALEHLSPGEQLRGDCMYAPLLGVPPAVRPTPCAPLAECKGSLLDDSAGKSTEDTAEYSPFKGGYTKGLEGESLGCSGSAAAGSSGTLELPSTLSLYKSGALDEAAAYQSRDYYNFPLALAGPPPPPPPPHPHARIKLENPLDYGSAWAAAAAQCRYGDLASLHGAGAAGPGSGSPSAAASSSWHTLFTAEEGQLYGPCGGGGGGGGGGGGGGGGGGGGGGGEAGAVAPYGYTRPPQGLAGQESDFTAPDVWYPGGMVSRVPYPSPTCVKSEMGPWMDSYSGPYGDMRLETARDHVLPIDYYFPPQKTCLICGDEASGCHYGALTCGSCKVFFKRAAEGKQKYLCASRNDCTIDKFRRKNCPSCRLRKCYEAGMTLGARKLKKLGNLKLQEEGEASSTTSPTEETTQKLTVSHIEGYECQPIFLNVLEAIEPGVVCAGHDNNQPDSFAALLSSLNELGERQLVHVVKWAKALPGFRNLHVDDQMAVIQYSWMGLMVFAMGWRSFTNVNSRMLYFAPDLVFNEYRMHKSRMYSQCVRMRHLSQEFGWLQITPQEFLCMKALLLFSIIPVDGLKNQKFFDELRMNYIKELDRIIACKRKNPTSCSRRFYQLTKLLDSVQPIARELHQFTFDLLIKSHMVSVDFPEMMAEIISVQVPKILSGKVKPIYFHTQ

CC(C)(CO)C(O)C(=O)NCCCO (centres undefined)
outcome [1]: inactive
Potency [2]: inactive
Potency [3]: inactive
Potency [4]: inactive
outcome [5]: inactive
Potency [6]: inactive

O=C(Cn1ccnc1[N+](=O)[O-])NCc1ccccc1
outcome [1]: inactive
Potency [2]: inactive
Potency [3]: inactive
Potency [4]: inactive
outcome [5]: inactive
Potency [6]: inactive

CC(=O)O[Si](C)(OC(C)=O)OC(C)=O
outcome [1]: inactive
Potency [2]: inactive
Potency [3]: inactive
Potency [4]: inactive
outcome [5]: inactive
Potency [6]: inactive

COS(=O)(=O)O
outcome [1]: inactive
Potency [2]: inactive
Potency [3]: inactive
Potency [4]: inactive
outcome [5]: inactive
Potency [6]: inactive

CN(C)CCN(C)CCO
outcome [1]: inactive
Potency [2]: inactive
Potency [3]: inactive
Potency [4]: inactive
outcome [5]: inactive
Potency [6]: inactive

Cc1ccc2c(c1)C(=O)c1ccccc1C2=O
outcome [1]: inactive
Potency [2]: 48.4 µM (active)
Potency [3]: 54.3 µM (active)
Potency [4]: 60.9 µM (active)
outcome [5]: inactive
Potency [6]: inactive

CC1(C)Cc2cccc(N)c2O1
outcome [1]: inactive
Potency [2]: inactive
Potency [3]: inactive
Potency [4]: inactive
outcome [5]: inactive
Potency [6]: inactive

CCCCCCCCCCCCCCC(=O)NC(CO)CCCCCCCCCCCCCC (centres undefined)
outcome [1]: inactive
Potency [2]: inactive
Potency [3]: inactive
Potency [4]: inactive
outcome [5]: inactive
Potency [6]: inactive

C=CCCCCCCCC
outcome [1]: inactive
Potency [2]: inactive
Potency [3]: inactive
Potency [4]: inactive
outcome [5]: inactive
Potency [6]: inactive

CC(C)CCOC(=O)c1ccccc1
outcome [1]: inactive
Potency [2]: inactive
Potency [3]: inactive
Potency [4]: inactive
outcome [5]: inactive
Potency [6]: inactive

O=NN(CCCl)C(=O)NC1CCCCC1
outcome [1]: inactive
Potency [2]: inactive
Potency [3]: inactive
Potency [4]: inactive
outcome [5]: inactive
Potency [6]: inactive

CC1OCCC1=O (centres undefined)
outcome [1]: inactive
Potency [2]: inactive
Potency [3]: inactive
Potency [4]: inactive
outcome [5]: inactive
Potency [6]: inactive

[O]=[Mo](=[O])=[O]
outcome [1]: inactive
Potency [2]: inactive
Potency [3]: inactive
Potency [4]: inactive
outcome [5]: inactive
Potency [6]: inactive

CC1(C)CC(OC(=O)CCCCCCCCC(=O)OC2CC(C)(C)NC(C)(C)C2)CC(C)(C)N1
outcome [1]: inactive
Potency [2]: inactive
Potency [3]: inactive
Potency [4]: inactive
outcome [5]: inactive
Potency [6]: inactive

C=CC(=O)CCCCC
outcome [1]: inactive
Potency [2]: inactive
Potency [3]: inactive
Potency [4]: inactive
Potency [6]: inactive

CCCCCc1cccc(=O)o1
outcome [1]: inactive
Potency [2]: inactive
Potency [3]: inactive
Potency [4]: inactive
outcome [5]: inactive
Potency [6]: inactive

C#CCN[C@@H]1CCc2ccccc21
outcome [1]: inactive
Potency [2]: inactive
Potency [3]: inactive
Potency [4]: inactive
outcome [7]: inactive
outcome [8]: inactive
Potency [9]: inactive
Potency [6]: inactive
outcome [10]: inactive

c1ccc2c(CC3=NCCN3)cccc2c1
outcome [1]: inactive
Potency [2]: inactive
Potency [3]: inactive
Potency [4]: inactive
Potency [6]: inactive

Cc1c(C(=O)c2c[nH]n(C)c2=O)ccc(S(C)(=O)=O)c1C1=NOCC1
outcome [1]: inactive
Potency [2]: inactive
Potency [3]: inactive
Potency [4]: inactive
outcome [7]: inactive
Potency [9]: inactive
Potency [6]: inactive
outcome [10]: inactive

CCC(=O)CC
outcome [1]: inactive
Potency [2]: inactive
Potency [3]: inactive
Potency [4]: inactive
outcome [5]: inactive
Potency [6]: inactive

CO/N=C(/C(=O)N[C@@H]1C(=O)N2C(C(=O)[O-])=C(C[n+]3ccn4ncccc43)CS[C@H]12)c1nsc(N)n1
outcome [1]: inactive
Potency [2]: inactive
Potency [3]: inactive
Potency [4]: inactive
outcome [5]: inactive
Potency [6]: inactive

NCc1ccc(S(N)(=O)=O)cc1
outcome [1]: inactive
Potency [2]: inactive
Potency [3]: inactive
Potency [4]: inactive
Potency [6]: inactive

C=CCCCC
outcome [1]: inactive
Potency [2]: inactive
Potency [3]: inactive
Potency [4]: inactive
Potency [6]: inactive

O=C1c2ccccc2C(=O)c2cc(Cl)ccc21
viability change, negative = cytotoxic [1]: -1.8% [at 7.04 µM]
activity change, negative = cytotoxicity [2]: 8.37% [at 8.52 µM]
activity, negative = cytotoxicity [3]: 3.55% [at 8.53 µM]
activity change, negative = cytotoxicity [4]: 2.51% [at 8.55 µM]
viability change, negative = cytotoxic [6]: -1.61% [at 8.47 µM]

OC[C@@H](O)C(O)[C@@H](O)CO (some centres undefined)
outcome [1]: inactive
Potency [2]: inactive
Potency [3]: inactive
Potency [4]: inactive
outcome [5]: inactive
Potency [6]: inactive

N#Cc1ccccc1O
outcome [1]: inactive
Potency [2]: inactive
Potency [3]: inactive
Potency [4]: inactive
outcome [5]: inactive
Potency [6]: inactive

CC(C)OC(=O)CCC(=O)OC(C)C
outcome [1]: inactive
Potency [2]: inactive
Potency [3]: inactive
Potency [4]: inactive
Potency [6]: inactive

CCCSSCCC
outcome [1]: inactive
Potency [2]: inactive
Potency [3]: inactive
Potency [4]: inactive
Potency [6]: inactive

CC/C(C)=N\O[Si](C)(O/N=C(\C)CC)O/N=C(\C)CC
outcome [1]: inactive
Potency [2]: inactive
Potency [3]: inactive
Potency [4]: inactive
outcome [5]: inactive
Potency [6]: inactive

CC(=O)C1C(=O)C=C(C)OC1=O (centres undefined)
outcome [1]: inactive
Potency [2]: inactive
Potency [3]: inactive
Potency [4]: inactive
outcome [5]: inactive
Potency [6]: inactive

CCCCOC(=O)C(C)O (centres undefined)
outcome [1]: inactive
Potency [2]: inactive
Potency [3]: inactive
Potency [4]: inactive
outcome [5]: inactive
Potency [6]: inactive

CC1(C)[C@H]2CC[C@](C)(C2)[C@H]1O
outcome [1]: inactive
Potency [2]: inactive
Potency [3]: inactive
Potency [4]: inactive
Potency [6]: inactive
